# Test results from PubChem BioAssay AID588329 (National Center for Advancing Translational Sciences (NCATS), 2011).
# Inconclusive results are not listed. Activity calls are given as the source filed them. The call rests on the fitted dose curve; in most records, active means well fitted inhibition curve with a large enough effect; inconclusive means small, poorly fitted or top-dose-only effect; inactive means flat fitted curve, though single readings scatter.
# Tested on: Trypanosoma brucei 6-phosphofructokinase (PFK)
# Experiment: Confirmatory Assay to Find Inhibitors of T. brucei phosphofructokinase: ATP-depletion Assay
# Conditions: recombinant T. brucei PFK, Kinase-Glo ATP depletion luminescence; series mostly up to 57.5 µM
# Description: Various species of the protozoan family Trypanosomatidae are responsible for a range of serious human diseases in tropical and subtropical areas of the world. […] Many of the disorders caused by trypanosomatids are fatal if left untreated, but most currently used drugs are inefficient and toxic. […] Oxidative metabolism involving the mitochondrial tricarboxylic acid cycle and oxidative phosphorylation are repressed in these parasites, and recent RNA interference (RNAi) experiments have shown that even partial depletion of certain individual glycolytic enzymes can lead to the death of cultured parasites. One such glycolytic enzyme, phosphofructokinase (PFK), catalyzes the formation of fructose-1,6-bisphosphate (F1,6BP) and ADP from fructose-6-phosphate (F6P) and ATP, and in many metabolic circumstances makes an important contribution to the control of flux through the glycolytic pathway. As a specific glycolytic target, PFK is particularly attractive as it catalyzes the first irreversible step in glycolysis, and structural and kinetic studies have shown very substantial and essential differences from corresponding host enzymes, allowing for the discovery of parasite-selective inhibitors. NIH Chemical Genomics Center [NCGC] NIH Molecular Libraries Probe Centers Network [MLPCN] MLPCN Grant: MH092153-01 Assay Submitter (PI): Malcom Walkinshaw, University of Edinburgh
# Substrate buffer was dispensed into white, solid 1536-well plates at 3ul/well in 0.1M triethanolamine (TEA) buffer, pH 8.0, containing final concentrations of 5 mM MgCl2, 0.01% Tween20, 0.5 mM fructose-6-phosphate (F6P) and 0.1mM ATP. Then, 23nl of compounds or DMSO were delivered to each well using a pin tool. One ul T. brucei PFK (0.1M TEA, 0.01% Tween20, 0.1% bovine serum albumin (BSA) and 1.25nM PFK, final concentrations) was then dispensed, and plates were incubated at room temperature for 45 min. The luminescent detection reagent, Kinase-Glo Plus (Promega), was then added at 2ul/well and incubated for ten minutes at room temperature. The plates were measured on a ViewLux plate reader for luminescent signal using a clear filter with a one second exposure. The %Activity was determined from the corrected luminescence values. As no specific T. brucei PFK inhibitors have been identified in the literature, 1x (1.25nM) and 0x PFK enzyme controls (untreated) were included to normalize %Activity of identified inhibitors; 0x enzyme values corresponded to 100%Activity (full inhibition), while 1x PFK enzyme values were used to normalize 0% activity (no inhibition). The Kinase-Glo Plus protocol varies from the primary screen in that it measures ATP, rather than ADP, concentration, and thus provides a measure of substrate depletion, rather than of product formation. Concentration-response curves were fitted to the signals arising from the resulting luminescence. The concentration-effect curves were then classified based on curve quality (r2), response magnitude and degree of measured activity, and compounds were subsequently categorized based on their curve class. […] Keywords: T. brucei, phosphofructokinase, PFK, glycolysis, luminescence, MLSMR, MLPCN, NIH Roadmap, qHTS, NCGC
row,Compound,Potency
1,Cc1cc(NS(=O)(=O)c2ccc(C(=O)NCc3ccc(Cl)c(Cl)c3)cc2)no1,2.31 µM (active)
2,CN(C)c1cccc(NS(=O)(=O)c2ccc(NC(=O)Cc3ccc(Cl)c(Cl)c3)cc2)c1,16.3 µM (active)
3,O=C(Cc1ccc(Cl)c(Cl)c1)Nc1ccc(S(=O)(=O)Nc2cccc(C(=O)O)c2)cc1,0.651 µM (active)
4,Cc1cc(NC(=O)c2ccc(NC(=O)Cc3ccc(Cl)c(Cl)c3)cc2)no1,inactive
5,Cc1cc(NS(=O)(=O)c2ccc(NC(=O)Cc3ccc(C)c(C)c3)cc2)no1,16.3 µM (active)
6,O=C(Cc1ccc(Cl)c(Cl)c1)Nc1ccc(S(=O)(=O)Nc2cncnc2)cc1,0.651 µM (active)
7,O=C(Cc1ccc(Cl)c(Cl)c1)Nc1ccc(S(=O)(=O)Nc2ccccc2)cc1,10.3 µM (active)
8,Cc1cc(NS(=O)(=O)c2ccc(NC(=O)Cc3ccc(Cl)cc3Cl)cc2)no1,4.61 µM (active)
9,O=C(Cc1ccc(Cl)c(Cl)c1)Nc1ccc(S(=O)(=O)Nc2ccn[nH]2)cc1,0.326 µM (active)
10,Cc1cc(N[S+](=O)([O-])c2ccc(NC(=O)Cc3ccc(Cl)nc3)cc2)no1,18.3 µM (active)
11,O=C(Cc1ccc(Cl)c(Cl)c1)Nc1ccc(S(=O)(=O)Nc2cccc(O)c2)cc1,2.06 µM (active)
12,Cc1cc(NS(=O)(=O)c2ccc(N(C)C(=O)Cc3ccc(Cl)c(Cl)c3)cc2)no1,1.03 µM (active)
13,COc1ccc(CC(=O)Nc2ccc(S(=O)(=O)Nc3cc(C)on3)cc2)cc1OC,inactive
14,Cc1cc(NS(=O)(=O)c2ccc(NC(=O)Cc3ccc(Cl)cc3)cc2)no1,2.59 µM (active)
15,Cc1cc(NS(=O)(=O)c2ccc(NC(=O)Cc3ccc(C)c(F)c3)cc2)no1,5.17 µM (active)
16,Cc1cc(NS(=O)(=O)c2ccc(NC(=O)Cc3ccc(Cl)c(Cl)c3)cc2)n(C)n1,1.03 µM (active)

row,Compound,Potency
1,Cc1cc(NS(=O)(=O)c2ccc(NC(=O)Cc3ccc(Cl)c(Cl)c3)cc2)no1,0.41 µM (active)
2,O=C(Cc1ccc(Cl)c(Cl)c1)Nc1ccc(S(=O)(=O)Nc2ccc(C(=O)O)cc2)cc1,0.326 µM (active)
3,Cc1cc(NS(=O)(=O)c2ccc(NC(=O)Cc3ccc(Cl)c(Cl)c3)cc2)on1,0.366 µM (active)
4,Cc1cc(NS(=O)(=O)c2ccc(NC(=O)Cc3ccc(Cl)c(C(F)(F)F)c3)cc2)no1,0.651 µM (active)
5,Cc1cc(NS(=O)(=O)c2ccc(NC(=O)Cc3ccc4ccccc4c3)cc2)no1,5.17 µM (active)
6,Cc1cc(NS(=O)(=O)c2ccc(NC(=O)Cc3ccc(Cl)c(F)c3)cc2)no1,0.73 µM (active)
7,Cc1cc(N[S+](=O)([O-])c2ccc3cc(NC(=O)Cc4ccc(Cl)c(Cl)c4)ccc3c2)no1,5.17 µM (active)
8,Cc1cc(NS(=O)(=O)Cc2ccc(NC(=O)Cc3ccc(Cl)c(Cl)c3)cc2)no1,2.91 µM (active)
9,Cc1cc(NS(=O)(=O)c2ccc(NC(=O)Cc3cccc(Cl)c3)cc2)no1,5.17 µM (active)
10,Cc1cc(NS(=O)(=O)c2ccc(NC(=O)CCc3ccc(Cl)c(Cl)c3)cc2)no1,16.3 µM (active)
11,O=C(Cc1ccc(Cl)c(Cl)c1)Nc1ccc(S(=O)(=O)O)cc1,0.58 µM (active)
12,Cc1cc(NS(=O)(=O)c2ccc(NCCc3ccc(Cl)c(Cl)c3)cc2)no1,11.6 µM (active)
13,Cc1cc(NS(=O)(=O)c2cccc(NC(=O)Cc3ccc(Cl)c(Cl)c3)c2)no1,16.3 µM (active)
14,O=C(Cc1ccc(Cl)c(Cl)c1)Nc1ccc(S(=O)(=O)Nc2ccon2)cc1,0.231 µM (active)
15,Cc1cc(N(C)S(=O)(=O)c2ccc(NC(=O)Cc3ccc(Cl)c(Cl)c3)cc2)no1,2.59 µM (active)
